Source: PubChem BioAssay
Values without a mark were called inactive. Calls of active or inactive are those of the source.

Target: Homeobox protein Hox-A13 (Mus musculus) (UniProt Q62424)
Assay: inhibitors of HoxA13-DNA binding, primary screen, biochemical, fluorescence polarization, labeled oligonucleotide (AID 1185)
Conditions: 15 min, higher = more signal, called active from +8 up or from −8 down

Homeobox protein Hox-A13 (Mus musculus), sequence (Q62424 whole entry, looked up): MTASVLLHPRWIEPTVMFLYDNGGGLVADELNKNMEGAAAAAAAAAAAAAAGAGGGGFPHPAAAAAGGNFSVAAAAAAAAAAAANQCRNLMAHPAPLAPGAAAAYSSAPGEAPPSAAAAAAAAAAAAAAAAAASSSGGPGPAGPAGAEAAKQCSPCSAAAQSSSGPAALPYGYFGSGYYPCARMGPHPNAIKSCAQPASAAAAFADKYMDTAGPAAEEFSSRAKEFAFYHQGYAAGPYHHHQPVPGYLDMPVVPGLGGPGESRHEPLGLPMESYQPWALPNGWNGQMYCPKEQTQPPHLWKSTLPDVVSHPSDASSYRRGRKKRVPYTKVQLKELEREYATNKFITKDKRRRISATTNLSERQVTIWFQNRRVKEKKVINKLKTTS

How did the z-score turn out when `CCCCC(O)C1C=CC2C(=O)N(C)C(=O)C2N1Nc1ccccc1` (stereo not given) was run?
The z-score was -4.23.

How did the z-score turn out when `O=C1C2C=CC(C(O)c3cccs3)N(Nc3ccccc3)C2C(=O)N1c1ccccc1` (stereo not given) was run?
The z-score was -2.56.

How did the z-score turn out when `COC(=O)[C@@]1(Cc2ccccc2)[C@@H]2[C@@H](CC(=O)[C@H]2CC(=O)C(=O)N(C)C)CN1C(=O)c1ccccc1` was run?
The z-score was -4.98.

Which z-score does the source give for `CC=CC(O)C1C=CC2C(=O)N(C)C(=O)C2N1NC(=O)OC(C)(C)C` (stereo not given) here?
The z-score was -1.46.

How did the z-score turn out when `CN(C)C(=O)[C@]1(Cc2ccccc2)N=C(c2ccc(OCCCO)cc2)O[C@@H]1c1ccccc1` was run?
Its z-score is -6.32.

How did the z-score turn out when `C=CCC(OC(C)=O)[C@@H]1[C@@H](N(Cc2cccc3ccccc23)C(=O)c2ccc(-c3ccccc3)cc2)c2cc(OCCCO)ccc2N1C(=O)c1ccc2ccccc2n1` (stereo not given in full) was run?
The z-score was -1.17.

`C=CCC(OC(C)=O)[C@@H]1[C@@H](N(Cc2ccc(-c3ccccc3)cc2)C(=O)c2ccc(-c3ccccc3)cc2)c2cc(OCCCO)ccc2N1C(=O)c1ccc2ccccc2n1` (stereo not given in full) was tested. Which z-score did it give?
Its z-score is -0.983.

How did the z-score turn out when `NC(=O)NCC#Cc1ccc2c(c1)[C@]1(C(=O)N2)[C@H](C(=O)N2CCCCCCC2)[C@H]2C(=O)O[C@H](c3ccccc3)[C@H](c3ccccc3)N2[C@@H]1c1ccc(O)cc1` was run?
The z-score was -0.376.

For `C=CCC(OC(C)=O)[C@@H]1[C@@H](N(Cc2ccc(-c3cccc(C(F)(F)F)c3)o2)C(=O)Cc2ccc(F)cc2)c2cc(OCCCO)ccc2N1C(=O)c1ccc2ccccc2c1` (stereo not given in full), which z-score is on record?
The z-score was -1.3.

With `O=C1C2C=CC(C(O)c3ccc([N+](=O)[O-])cc3)N(Nc3ccccc3)C2C(=O)N1c1ccccc1` (stereo not given) as the compound, how does the z-score read?
Its z-score is -4.48.

For `O=C1c2ccccc2[C@@]2(Cc3ccccc3N(Cc3ccccc3)C2=O)[C@H](c2ccc(CO)cc2)N1Cc1ccccc1`, which z-score is on record?
The z-score was -0.928.

With `CCOC(=O)C[C@H]1[C@H](OC(=O)Cc2ccc3c(c2)OCO3)[C@@H](NC(=O)c2ccccc2)c2cc(OCCCO)ccc2N1C(=O)Cc1ccc(OC)cc1` as the compound, how does the z-score read?
The z-score was -3.

With `CCOC(=O)C[C@H]1[C@H](OC(=O)c2ccc(-c3ccccc3)cc2)[C@@H](NC(=O)CC(C)C)c2cc(OCCCO)ccc2N1C(=O)Cc1ccc(OC)cc1` as the compound, how does the z-score read?
The z-score was -2.68.

Which z-score does the source give for `CC(C)CNC(=O)[C@@H]1c2ccccc2C(=O)N(C2Cc3ccccc3C2)[C@H]1c1ccc(CO)cc1` here?
Its z-score is -2.36.

Which z-score does the source give for `C=C(COC)C(=O)CC[C@@H](OC(C)=O)c1ccc(OCCO)cc1` here?
Its z-score is -4.63.

For `COCCOC(=O)N1C(=O)[C@@]2(c3cc(C#CC4(O)CCCCCC4)ccc31)[C@H](c1ccc(OCCO)cc1)N1[C@H](c3ccccc3)[C@H](c3ccccc3)OC(=O)[C@H]1[C@@H]2C(=O)N1CCCCCCC1`, which z-score is on record?
The z-score was -13.3 (active).

`[N-]=[N+]=NCc1ccccc1C[C@]1(C(=O)O)COC(c2ccc(OCCCO)cc2)=N1` was tested. Which z-score did it give?
The z-score was -3.85.

`N[C@@H](Cc1ccccc1)Cn1cc(C2(O)CCCCC2)nn1` was tested. Which z-score did it give?
Its z-score is -3.59.

With `Cc1ccc(F)cc1S(=O)(=O)N[C@@H]1CCN(Cc2ccc3[nH]ccc3c2)C1` as the compound, how does the z-score read?
Its z-score is -4.14.

How did the z-score turn out when `COCCOC(=O)N1C(=O)[C@@]2(c3cc(C#CC4=CCCCC4)ccc31)[C@H](c1ccccc1OCCO)N1[C@H](c3ccccc3)[C@H](c3ccccc3)OC(=O)[C@H]1[C@@H]2C(N)=O` was run?
Its z-score is -0.721.

Which z-score does the source give for `CC1(C)OC[C@@]23C=C(Br)[C@@H](C[C@H]12)[C@@]1(CO1)C3=O` here?
Its z-score is 0.26.

Which z-score does the source give for `CN1C(=O)C2C=CC(C(O)c3ccc(-c4ccccc4)s3)N(Nc3ccccc3)C2C1=O` (stereo not given) here?
The z-score was -4.68.

`C=C(COC)/C(=C/C[C@H](OC(=O)c1ccncc1)c1ccc(OCCO)cc1)c1cc(C(=O)OC)ccc1OC` was tested. Which z-score did it give?
The z-score was -4.65.

`COCCn1c(C(=O)N2CCCC2)cc2c1C[C@H]1CN(C(=O)c3ccccc3)[C@@](Cc3ccccc3)(C(=O)OC)[C@@H]21` was tested. Which z-score did it give?
The z-score was -6.05.

`CCC[C@@H]1C=C(C(=O)OCC)[C@H](c2ccccc2)N1S(=O)(=O)c1ccc(C)cc1` was tested. Which z-score did it give?
Its z-score is -0.624.

For `COCC(=C=CC[C@@H](O)c1cccc(OCCO)c1)C[C@@H](O)COCc1ccccc1`, which z-score is on record?
Its z-score is -3.67.

`CC(C)[C@@H](C(=O)O)n1cc(-c2ccccc2)nn1` was tested. Which z-score did it give?
Its z-score is -0.769.

How did the z-score turn out when `CN(C)CCCCNC(=O)[C@H]1C[C@H]2C(=O)NCC(=O)N2[C@H]1c1cccc(OCCO)c1` was run?
The z-score was -1.62.

With `[N-]=[N+]=NCc1ccccc1C[C@]1(C(=O)N2CCOCC2)N=C(c2ccc(OCCCO)cc2)O[C@H]1c1ccccc1CN=[N+]=[N-]` as the compound, how does the z-score read?
Its z-score is 0.116.

Which z-score does the source give for `C=CCNC(=O)[C@@H]1[C@H]2C(=O)O[C@H](c3ccccc3)[C@H](c3ccccc3)N2[C@H](c2ccccc2OCCO)[C@@]12C(=O)N(C(=O)OCCOC)c1ccc(C#CCCO)cc12` here?
Its z-score is -1.71.

`CC(C)=CCN(C(=O)C#Cc1ccccc1)[C@H](CO)c1ccccc1` was tested. Which z-score did it give?
The z-score was -7.52.

Which z-score does the source give for `Cc1ccccc1C(O)C1C=CC2C(=O)N(c3ccccc3)C(=O)C2N1Nc1ccccc1F` (stereo not given) here?
The z-score was -2.9.

Which z-score does the source give for `C=CC[C@]1(C(=O)NCc2ccccc2)COC(c2ccc(OCCCO)cc2)=N1` here?
The z-score was -4.86.

How did the z-score turn out when `C=C(/C(=C/C[C@@H](OC(C)=O)c1ccccc1OCCO)c1cc(C(=O)OC)ccc1OC)C(C)C` was run?
Its z-score is -4.71.

How did the z-score turn out when `CCCC=C(CCC)[C@@H](NS(=O)(=O)c1ccc(Cl)cc1)c1ccccc1` was run?
The z-score was -1.87.
